Measured values published in PubChem BioAssay.
Several values for one entry are separate records, joined by “and”; a condition that tells them apart may be missing. Equal values may be shown once. The source holds several records for some structures; these can differ, active in one and inactive in another. Activity calls are given as the source filed them.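 How the source made its calls, unless noted: active means thallium flux through the channel raised or lowered by more than 3 SD from vehicle-only wells, actives on both sides; inactive means the rest.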

Legend:
[1] = system: Hepatitis C virus NS3 helicase; assay: blockers of NS3h binding to DNA – biochemical, fluorescence polarization, NIH Clinical Collection, primary screen (AID 743270; call rule not given here); settings: NS3 helicase binding to Cy5-dT15 DNA, stronger effect = higher value, concentration not given here
[2] = biological target: Single-stranded DNA-binding protein (Escherichia coli (strain K12)) (UniProt P0AGE0); assay: SSB-ssDNA binding inhibitors – biochemical, fluorescence polarization, NIH Clinical Collection, counter-screen for HCV NS3 helicase inhibitor project (AID 743271; in the data active means inhibition above about 28%); settings: E. coli SSB-DNA binding, stronger effect = higher value, concentration not given here
[3] = compounds distorting NS3 helicase fluorescence signal – biochemical, NIH Clinical Collection, artefact control for HCV NS3 helicase inhibitor project (AID 743272; call rule not given here;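 further: HCV NS3 helicase with a Cy5 labelled single stranded DNA probe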); settings: fluorescence interference counterscreen, HCV NS3 helicase assay; stronger effect = lower value
[4] = Wnt pathway potentiators raising nuclear beta-catenin – imaging, WNT3A-conditioned medium, mouse C2C12, NPC library, primary screen (AID 1117326; in the data active means nuclear beta-catenin stimulation mostly above about 4.2%, no sharp cut-off; inactive means mostly below about 10%); settings: stronger effect = higher value
[5] = stimulators of insulin release from INS-1E, primary screen, cell-based, 5 mM glucose, NPC library (AID 1117329;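 active means compound raises insulin release from rat beta cells at 5 mM glucose, no numeric limit stated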); settings: rat INS-1E insulin secretion, at 10 µM, stronger effect = higher value
[6] = growth inhibition of GSK3B-pretreated HCT116 cells – cell-based, CellTiter-Glo, 0.2 to 20 µM (AID 1117336;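 active means compounds lowering colon cancer cell viability after pretreatment blocking the GSK3B kinase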); settings: HCT116 viability after GSK3B inhibitor, at 20 µM, stronger effect = higher value
[7] = inhibition of endothelial tube formation, primary screen, imaging, VEGF stimulated, CD31 staining, tube area, NPC library (AID 1117340;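 active means compound that reduces growth-factor-driven endothelial tube area in a mixed cell culture, no cutoff stated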); settings: VEGF-stimulated ADSC/ECFC co-culture, at 10 µM, stronger effect = higher value
[8] = GLP1 release stimulators, primary, NCI-H716, NPC library (AID 1117341;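 active means compound raises GLP1 secretion from the human gut endocrine cells, with no numeric limit stated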); settings: NCI-H716 cells, at 10 µM, stronger effect = higher value
[9] = HCT116 colon cancer cell growth inhibition, primary screen, CellTiter-Glo luminescence, NPC library (AID 1117342;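 active means compounds that lower survival of HCT116 colon cancer cells in the luminescence readout, no numeric limit stated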); settings: at 20 µM (top of the series)
[10] = reduced SW480 viability measured with CellTiter-Glo, NPC library, primary (AID 1117343;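 active means compounds that lower viability of the colon cancer cells in the luminescence readout, with no numeric limit stated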); settings: CellTiter-Glo luminescence; at 20 µM (top of the series)
[11] = NPC library primary testing for decreased DLD-1 cell viability via CellTiter-Glo (AID 1117346;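 active means compounds that lower survival of DLD-1 colon cancer cells in the luminescence readout, no cutoff given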); settings: DLD-1 viability, CellTiter-Glo luminescence; at 20 µM (top of the series)
[12] = biological target: 6-phosphogluconate dehydrogenase, decarboxylating (Homo sapiens) (UniProt P52209); assay: inhibition of human phosphogluconate dehydrogenase – biochemical, recombinant enzyme, NADPH absorbance, primary screen (AID 1159550;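 active means at least 20% inhibition of 6-phosphogluconate dehydrogenase activity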); settings: recombinant 6PGD, NADPH absorbance 341 nm; at 10 µM; stronger effect = higher value
Chain of 6-phosphogluconate dehydrogenase, decarboxylating (Homo sapiens) (P52209 whole entry, looked up): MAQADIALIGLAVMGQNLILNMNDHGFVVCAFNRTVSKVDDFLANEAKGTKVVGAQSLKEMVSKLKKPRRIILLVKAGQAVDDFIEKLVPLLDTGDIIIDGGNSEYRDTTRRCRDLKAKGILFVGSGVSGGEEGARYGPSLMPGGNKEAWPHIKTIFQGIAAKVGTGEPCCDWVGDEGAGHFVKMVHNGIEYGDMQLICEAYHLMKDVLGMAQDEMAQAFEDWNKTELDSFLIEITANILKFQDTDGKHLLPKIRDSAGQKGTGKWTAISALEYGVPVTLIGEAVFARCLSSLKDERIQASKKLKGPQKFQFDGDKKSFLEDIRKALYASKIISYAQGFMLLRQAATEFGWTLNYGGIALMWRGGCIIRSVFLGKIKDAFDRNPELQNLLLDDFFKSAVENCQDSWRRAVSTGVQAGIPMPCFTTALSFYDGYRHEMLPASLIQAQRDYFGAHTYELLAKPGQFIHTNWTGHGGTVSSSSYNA

[13] = EMT-state selective cytotoxicity in co-culture – imaging, PC-3E GFP, TEM4-18 mCherry, primary screen (AID 1345086;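 active means compounds killing one labelled cell type while sparing the other, by normalised counts and ratio limits, not self-fluorescent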;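 on all read-outs here: cells exposed to compound for 72 h before imaging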;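 on red/green cell ratio (normalised): normalised mesenchymal count divided by normalised epithelial count so high means epithelial killing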); settings: PC-3E GFP / TEM4-18 mCherry co-culture, imaging cell counts, at 1 µM; for red/green cell ratio (normalised): actives lie on both sides, counts scaled to control wells, 1 = unselective
[14] = MELAS cybrid and Rieske KO viability enhancers – cell-based, MELAS cybrids, Rieske KO mouse fibroblasts, CellTiter-Glo, primary screen (AID 1508586;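 active means mean z-score across replicates of 1.96 or higher in either the MELAS or the Rieske mutant cell line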;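 further: z relative to plate mean and SD of compound and empty wells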); settings: low glucose
[15] = biological target: NAD(+) hydrolase SARM1 (Homo sapiens) (UniProt Q6SZW1); assay: blocking NAD cleavage by SARM1 SAM-TIR – cell lysate, NAD-Glo luminescence (AID 1508614;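 active means compound whose remaining NAD level is above about 45 nM, limit read from the data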); settings: SAM-TIR HEK293T lysate NADase, at 1 µM, stronger effect = higher value
Chain of NAD(+) hydrolase SARM1 (Homo sapiens) (Q6SZW1 whole entry, looked up, the tested form may be a part): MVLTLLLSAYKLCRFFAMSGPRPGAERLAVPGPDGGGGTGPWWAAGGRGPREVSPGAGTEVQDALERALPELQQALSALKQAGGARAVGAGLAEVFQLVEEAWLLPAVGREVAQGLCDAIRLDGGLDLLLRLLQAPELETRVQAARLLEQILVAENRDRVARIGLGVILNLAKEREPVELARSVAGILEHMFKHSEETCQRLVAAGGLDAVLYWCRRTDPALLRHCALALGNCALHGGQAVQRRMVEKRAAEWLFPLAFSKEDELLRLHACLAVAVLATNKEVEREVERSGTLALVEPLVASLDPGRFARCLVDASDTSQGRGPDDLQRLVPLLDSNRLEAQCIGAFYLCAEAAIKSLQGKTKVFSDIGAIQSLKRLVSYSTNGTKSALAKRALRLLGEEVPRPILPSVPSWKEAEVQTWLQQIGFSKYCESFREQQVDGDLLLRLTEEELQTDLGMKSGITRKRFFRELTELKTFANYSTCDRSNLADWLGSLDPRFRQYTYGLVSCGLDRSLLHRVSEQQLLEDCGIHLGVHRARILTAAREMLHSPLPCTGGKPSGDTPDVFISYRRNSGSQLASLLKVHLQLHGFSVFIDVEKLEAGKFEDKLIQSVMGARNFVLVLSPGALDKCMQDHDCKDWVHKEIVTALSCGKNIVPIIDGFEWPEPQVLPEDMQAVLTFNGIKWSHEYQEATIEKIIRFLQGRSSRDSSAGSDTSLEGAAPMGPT

[16] = biological target: Mitogen-activated protein kinase 7 (Homo sapiens) (UniProt Q13164); assay: Gal4-ERK5 driven luciferase induction – cell-based, HTS, primary screen (AID 1508626;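 active means luciferase signal above three times the same-plate solvent-only control wells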;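 further: luciferase driven by Gal4-ERK5 fusion binding five Gal4 sites before minimal TATA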); settings: HeLa Gal4-ERK5 transactivation, 18 h, at 5 µM, stronger effect = higher value
Chain of Mitogen-activated protein kinase 7 (Homo sapiens) (Q13164 whole entry, looked up, the tested form may be a part): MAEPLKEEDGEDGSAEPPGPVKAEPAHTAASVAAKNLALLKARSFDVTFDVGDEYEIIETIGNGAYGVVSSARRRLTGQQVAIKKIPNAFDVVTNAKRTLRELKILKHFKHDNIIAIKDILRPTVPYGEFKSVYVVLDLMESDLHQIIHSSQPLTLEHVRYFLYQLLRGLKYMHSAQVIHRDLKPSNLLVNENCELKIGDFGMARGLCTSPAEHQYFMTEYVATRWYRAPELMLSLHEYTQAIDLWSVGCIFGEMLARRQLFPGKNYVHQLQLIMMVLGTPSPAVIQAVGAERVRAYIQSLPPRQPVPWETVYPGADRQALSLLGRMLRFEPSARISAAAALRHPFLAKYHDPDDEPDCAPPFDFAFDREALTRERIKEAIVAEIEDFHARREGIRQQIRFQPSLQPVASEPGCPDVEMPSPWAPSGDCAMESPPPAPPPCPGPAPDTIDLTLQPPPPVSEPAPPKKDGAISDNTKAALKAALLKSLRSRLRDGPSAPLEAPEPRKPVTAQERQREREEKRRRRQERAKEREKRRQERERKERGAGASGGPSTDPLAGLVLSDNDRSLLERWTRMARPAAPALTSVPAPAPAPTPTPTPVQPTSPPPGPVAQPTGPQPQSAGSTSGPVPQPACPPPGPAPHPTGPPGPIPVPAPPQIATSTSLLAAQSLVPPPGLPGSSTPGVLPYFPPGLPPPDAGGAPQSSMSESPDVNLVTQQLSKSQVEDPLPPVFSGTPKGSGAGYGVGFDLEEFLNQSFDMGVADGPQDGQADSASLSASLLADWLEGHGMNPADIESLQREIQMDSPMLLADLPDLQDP

F380Y = assay: BK channel mutant inhibitors and activators – cell-based, U2OS BacMam, thallium flux, beta subunits, selectivity assay, profiling panel (AID 1259406); settings: U2OS BacMam BK variants, at 30 µM;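 further: initial slope of Thallos dye fluorescence rise after thallium is added; log ratio against the mean of 0.3% DMSO vehicle wells on the same plate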
F380Y/beta2Delta = assay: as above; settings: U2OS BacMam BK variants, at 30 µM
[17] = biological target: Calcium-activated potassium channel subunit alpha-1 (Homo sapiens) + Leucine-rich repeat-containing protein 26 (Homo sapiens) (UniProt Q12791+Q2I0M4); assay: as above; settings: U2OS BacMam BK variants, F380Y/Slo1WT/gamma1, at 30 µM
Chain of Calcium-activated potassium channel subunit alpha-1 (Homo sapiens) + Leucine-rich repeat-containing protein 26 (Homo sapiens) (Q2I0M4 whole entry, looked up, one chain of several): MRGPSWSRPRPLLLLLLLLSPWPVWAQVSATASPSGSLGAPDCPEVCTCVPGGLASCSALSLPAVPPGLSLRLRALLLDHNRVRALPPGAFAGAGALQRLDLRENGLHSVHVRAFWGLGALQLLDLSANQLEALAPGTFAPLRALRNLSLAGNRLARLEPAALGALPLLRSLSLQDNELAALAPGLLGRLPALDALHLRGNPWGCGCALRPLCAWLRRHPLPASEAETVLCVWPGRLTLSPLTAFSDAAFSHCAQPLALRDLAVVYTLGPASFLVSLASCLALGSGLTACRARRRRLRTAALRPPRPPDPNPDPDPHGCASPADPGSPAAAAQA

[18] = viability loss with induced miR-34 in A549 – imaging, A549 dox-inducible miR-34, nuclei and caspase counts, primary screen (AID 1347080;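 active means compounds whose cell count with miR-34 switched on is under 0.7 times the count with it off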); settings: A549 miR-34 inducible, Hoechst nuclei count, 48 h
[19] = measured here: epithelial PC-3E GFP cell survival
[20] = measured here: mesenchymal TEM4-18 mCherry cell survival
[21] = MELAS cybrid survival, CellTiter-Glo 48 h, stronger effect = higher value
[22] = Rieske KO mouse fibroblast survival, CellTiter-Glo 72 h
[23] = stronger effect = lower value, cell number ratio, induced over uninduced
[24] = measured here: relative caspase fold change +Dox/-Dox
[25] = measured here: total cells with miR-34 induction, stronger effect = lower value
[26] = measured here: total cells without miR-34 induction

COc1ccc2c(c1)c(CC(=O)O)c(C)n2C(=O)c1ccc(Cl)cc1
inhibition [1]: -3.56% (inactive) | inhibition [2]: -2.41% (inactive) | fluorescence ratio [3]: 1.01 (inactive) | nuclear beta-catenin stimulation ([4]; at 10 µM): 0.6% (inactive) | nuclear beta-catenin stimulation ([4]; stimulation, at 2 µM): 1% | insulin secretion stimulation [5]: -1% (inactive) | viability decrease [6]: -52.1% (inactive) | tube area decrease [7]: -10.5% (inactive) | GLP1 secretion stimulation [8]: 1.6% (inactive) | inhibition of viability [9]: 0.43% (inactive) | viability decrease (inhibition) [10]: 10.6% (inactive) | viability decrease (inhibition) [11]: 3.4% (inactive) | inhibition [12]: -5.45% (inactive) | red/green cell ratio (normalised) [13]: 1.02 (inactive) | normalised cell number [13, 19]: 0.91 | normalised cell number [13, 20]: 0.93 | z-score [14, 21]: -0.268 (inactive) and 0.659 (inactive) and 0.23 (inactive) | z-score [14, 22]: -0.036 and -0.235 and -0.118 | remaining NAD [15]: 10 nM (inactive) | luciferase signal [16]: 36 AU (inactive) | log fold change Tl+ flux (F380Y): 0.0847 (inactive) | log fold change Tl+ flux (F380Y/beta2Delta): 0.11 (active) | log fold change Tl+ flux [17]: 0.0683 (inactive)

C=CCCCCCCCCC(=O)O
nuclear beta-catenin stimulation ([4]; at 10 µM): -0.1% (inactive) and -2.1% (inactive) | nuclear beta-catenin stimulation ([4]; stimulation, at 2 µM): 0.8% and -1.5% | insulin secretion stimulation [5]: -1.7% (inactive) and 0.4% (inactive) | viability decrease [6]: -6.75% (inactive) and -111% (inactive) | tube area decrease [7]: 3.3% (inactive) and 1.9% (inactive) | GLP1 secretion stimulation [8]: 1.3% (inactive) and -1.9% (inactive) | inhibition of viability [9]: 0.2% (inactive) and 0.1% (inactive) | viability decrease (inhibition) [10]: 69.8% (active) and 6.3% (inactive) | viability decrease (inhibition) [11]: 14.5% (inactive) and 8% (inactive) | red/green cell ratio (normalised) [13]: 0.93 (inactive) | normalised cell number [13, 19]: 1.02 | normalised cell number [13, 20]: 0.95 | fold change [18, 23]: 0.879 (inactive) | fold change [18, 24]: 4.79 | cell count [18, 25]: 11700 | cell count [18, 26]: 13300 | remaining NAD [15]: 10 nM (inactive) | luciferase signal [16]: 20 AU (inactive)

OCCN(CCO)c1nc(N2CCCCC2)c2nc(N(CCO)CCO)nc(N3CCCCC3)c2n1
inhibition [1]: 2.27% (inactive) | inhibition [2]: 5.62% (inactive) | fluorescence ratio [3]: 0.85 (inactive) | nuclear beta-catenin stimulation ([4]; at 10 µM): 0.7% (inactive) | nuclear beta-catenin stimulation ([4]; stimulation, at 2 µM): 1.8% | insulin secretion stimulation [5]: 0.7% (inactive) | viability decrease [6]: 20.5% (inactive) | tube area decrease [7]: 8.6% (inactive) | GLP1 secretion stimulation [8]: 8% (inactive) | inhibition of viability [9]: 61.4% (active) | viability decrease (inhibition) [10]: 41.1% (inactive) | viability decrease (inhibition) [11]: 4.3% (inactive) | inhibition [12]: 11% (inactive) | red/green cell ratio (normalised) [13]: 1.08 (inactive) | normalised cell number [13, 19]: 1.13 | normalised cell number [13, 20]: 1.22 | z-score [14, 21]: -0.622 (inactive) and 4.01 (active) and 2.55 (active) | z-score [14, 22]: -0.0206 and -0.634 and 4.9 | remaining NAD [15]: 10 nM (inactive) | luciferase signal [16]: 136 AU (inactive)

CC1(C)O[C@@H]2C[C@H]3[C@@H]4CCC5=CC(=O)C=C[C@]5(C)[C@@]4(F)[C@@H](O)C[C@]3(C)[C@]2(C(=O)CO)O1
inhibition [1]: -0.45% (inactive) | inhibition [2]: 4.1% (inactive) | fluorescence ratio [3]: 0.99 (inactive) | nuclear beta-catenin stimulation ([4]; at 10 µM): -0.5% (inactive) | nuclear beta-catenin stimulation ([4]; stimulation, at 2 µM): 3.8% | insulin secretion stimulation [5]: 3.4% (inactive) | viability decrease [6]: 21.8% (inactive) | tube area decrease [7]: 0.2% (inactive) | GLP1 secretion stimulation [8]: -1% (inactive) | inhibition of viability [9]: 8.4% (inactive) | viability decrease (inhibition) [10]: 34.9% (inactive) | viability decrease (inhibition) [11]: -6.5% (inactive) | inhibition [12]: 10.8% (inactive) | fold change [18, 23]: 0.992 (inactive) | fold change [18, 24]: 0.777 | cell count [18, 25]: 7390 | cell count [18, 26]: 7450 | remaining NAD [15]: 10 nM (inactive) | luciferase signal [16]: 36 AU (inactive) | log fold change Tl+ flux (F380Y): 0.0424 (inactive) | log fold change Tl+ flux (F380Y/beta2Delta): -0.014 (inactive) | log fold change Tl+ flux [17]: 0.106 (active)

C[C@@H]1CC(=O)NN=C1c1ccc(NN=C(C#N)C#N)cc1
nuclear beta-catenin stimulation ([4]; at 10 µM): 7.5% (inactive) and 2.8% (inactive) | nuclear beta-catenin stimulation ([4]; stimulation, at 2 µM): 0% and -0.4% | insulin secretion stimulation [5]: -2.9% (inactive) and -1.5% (inactive) | viability decrease [6]: -8.85% (inactive) and 2.3% (inactive) | tube area decrease [7]: 41.6% (active) and 22.4% (inactive) | GLP1 secretion stimulation [8]: 1.1% (inactive) and -7% (inactive) | inhibition of viability [9]: -20.6% (inactive) and 6.9% (inactive) | viability decrease (inhibition) [10]: 30.7% (inactive) and -5.7% (inactive) | viability decrease (inhibition) [11]: 12.6% (inactive) and 21.9% (inactive) | red/green cell ratio (normalised) [13]: 1.17 (inactive) | normalised cell number [13, 19]: 1.03 | normalised cell number [13, 20]: 1.21 | fold change [18, 23]: 0.967 (inactive) | fold change [18, 24]: 0.752 | cell count [18, 25]: 8720 | cell count [18, 26]: 9020 | remaining NAD [15]: 10 nM (inactive)

CC(=O)OCC(=O)[C@@]1(O)CC[C@H]2[C@@H]3CCC4=CC(=O)CC[C@]4(C)[C@H]3C(=O)C[C@@]21C
inhibition [1]: -0.45% (inactive) | inhibition [2]: -0.48% (inactive) | fluorescence ratio [3]: 1.01 (inactive) | nuclear beta-catenin stimulation ([4]; at 10 µM): 1.3% (inactive) | nuclear beta-catenin stimulation ([4]; stimulation, at 2 µM): 0.9% | insulin secretion stimulation [5]: 2.1% (inactive) | viability decrease [6]: 3.8% (inactive) | tube area decrease [7]: -2.1% (inactive) | GLP1 secretion stimulation [8]: 7% (inactive) | inhibition of viability [9]: -5.5% (inactive) | viability decrease (inhibition) [10]: -2.6% (inactive) | viability decrease (inhibition) [11]: -11.3% (inactive) | inhibition [12]: -3.27% (inactive) | fold change [18, 23]: 0.993 (inactive) and 0.93 (inactive) | fold change [18, 24]: 1.87 and 1.55 | cell count [18, 25]: 10600 and 10400 | cell count [18, 26]: 10700 and 11200 | remaining NAD [15]: 10 nM (inactive) | luciferase signal [16]: 28 AU (inactive) | log fold change Tl+ flux (F380Y): -0.00173 (inactive) | log fold change Tl+ flux (F380Y/beta2Delta): -0.0255 (inactive) | log fold change Tl+ flux [17]: -0.0083 (inactive)
